# This is part of a sample that, as a whole, favours compounds with a hit. Of some 83,000 tested, about 20% had one in any assay.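 Negative percent growth values reflect cell death: -40 means 40% of the cells present at the start died, and -100 means all died.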 Values without a mark were called inactive. Activity calls are given as the source filed them.
# Test system: NCI-H322M lung
# Assay: NCI-60 one-dose screen, 48 h (100 = growth as untreated, 0 = no growth, -100 = all killed)
# Settings: 10 µM
# Experimental: Growth inhibition of the NCI-H322M human Non-Small Cell Lung tumor cell line is measured as a screen for anti-cancer activity. Cells are grown in 96 well plates and exposed to the test compound for 48 hours. Compounds are tested at a single concentration, which is 10^-5 M for most compounds. The reported endpoint is percent growth (GI% or GIPRCNT), where numbers from 0 - 100% represent growth inhibition, and numbers from -100% - 0 represent cell death. For example, a value of 40 represents 60% growth inhibition. A value of 0 means no net growth occurred over the course of the experiment. A value of -40 indicates 40% of cells at the beginning of the experiment died by the end of the experiment. A value of -100 means all cells are dead at the end of the experiment.
# NCI-60 Human Tumor Cell Lines Screen was performed using the standard one-dose NCI protocol, which is described in more detail at https://dtp.cancer.gov/discovery_development/nci-60/default.htm.
# Compounds with GIPRCNT values below 10 were considered active. Activity score was based on GIPRCNT using the following formula: […]
# Score is 0 for GIPRCNT values of 100 or above, 50 for GIPRCNT values of 0, and 100 for GIPRCNT values of -100.
row,SMILES,growth
1,CCC(C#N)(CC)c1ccccc1,99.4%
2,CS(=O)CC1=NC(=N)N=C1CS(C)=O (stereo not given),101%
3,Cc1cc(C)c(CC(=O)O)c(C)c1,100%
4,CCOC(=O)c1ccc(Nc2sc(C(=O)c3cccc([N+](=O)[O-])c3)c(N)c2C#N)cc1,55%
5,COc1ccccc1NC(=O)c1cc2cc(Br)ccc2cc1O,22.6%
6,CNS(=O)(=O)c1ccc(Cl)c(Cl)c1,103%
7,CN(C)c1ccc(C(c2ccc(O)cc2)c2ccc(N(C)C)cc2)cc1,98.4%
8,COc1ccc(C2OC(N)=C(O)C2=O)cc1OC (stereo not given),102%
9,OCc1ccc(-c2ccc(-c3ccc(CO)s3)o2)s1,55.3%
10,Cc1cc(C(C)(C)C)cc(C)c1Br,121%
11,Cc1cc(=O)[nH]c(NN=C2CCCC2)n1,108%
12,CC(=O)C1CCCCC1,105%
13,CC(=O)c1ccc(C(C)(C)C)cc1,104%
14,O=S(=O)(O)CC(O)CN1CCN(CCO)CC1 (stereo not given),112%
15,O=C(NCc1ccco1)Nc1c(Cl)cc(Cl)cc1Cl,106%
16,CCO/C=C1\SC(=S)N(c2cccc(C)c2)C1=O,92%
17,CCOC(=O)c1coc(C(=O)OCC)c1C(=O)OCC,120%
18,COc1cc(C2c3cc4c(cc3C3OC(=O)C2C3CO)OCO4)cc(OC)c1OC (stereo not given),36.9%
19,O=C(NCO)c1ccccc1,91.6%
20,CCOc1ccc(Br)cc1/C=N\N=C\c1cc(Br)ccc1OCC,111%

row,SMILES,growth
1,Oc1ccc(Cc2ccccc2)c2cccnc12,-2.54% (active)
2,O=C(O)c1ccnc(Br)c1,106%
3,CCOC(=O)C(CCC(C)C)C(=O)OCC,112%
4,C/C(=N\NC(=O)c1ccccc1N)c1ccccc1O,26.4%
5,CN(C)Cc1cc(C(C)(C)CC(C)(C)C)ccc1O,100%
6,CCC(=O)Oc1ccc(OC)cc1,95.5%
7,O=C1N(C[P+](c2ccccc2)(c2ccccc2)c2ccccc2)CCCN1C[P+](c1ccccc1)(c1ccccc1)c1ccccc1,106%
8,NC(C(=O)O)C(O)c1ccco1 (stereo not given),107%
9,Nc1ccc(C(=O)c2ccc(N)c(Br)c2)cc1Br,65.5%
10,CC(=O)OCC1CCCO1 (stereo not given),98.7%
11,O=C(CCl)Nc1ccc2c(c1)C(=O)c1ccc(NC(=O)CCl)cc1C2=O,-36.5% (active)
12,Nc1ncnc2[nH]ncc12,0.523% (active)
13,O=C(Nc1cc(-c2ccccc2)[nH]n1)c1ccc(Cl)cc1,79.4%
14,O=c1cc(-c2ccccc2)nc2cc(-c3ccco3)[nH]n12,95.6%
15,NC(=S)NN=C1CCCC1,91.7%
16,C#C[C@H]1CCCCCC1O (stereo not given in full),104%
17,CC1(C)/C(=C\CO)C2CCC1C2 (stereo not given),103%
18,O=C(CCNNC(=O)c1ccncc1)NCc1ccccc1,110%
19,CC1CC(O)C2C3(C)CCCC2(COC3=O)C12CCC1(CCOC1=O)O2 (stereo not given),117%
20,Cc1cc2nc(CC(=O)c3ccccc3)c(=O)[nH]c2cc1C,98.7%

# — PubChem BioAssay (NCI)
